# Source: ChEMBL document CHEMBL3433997, “St. Jude Leishmania screening dataset” (2016)
# Where “and” joins values, the source holds several entries; their conditions need not be identical. Identical values can stand only once.
# Molecular target: Glucose transporter (Leishmania mexicana) (UniProt O61059)
# Assay: ST_JUDE_LEISH: Cytotoxicity at 2uM final concentration against transgenic Leishmania Mexicana promastigotes LmGT2 that are glucose transport deficient and complemented with the L. Mexicana glucose transporter 2. Activity is measured by DNA content using SYBR green in vitro
# Type: functional
row,Compound,inhibition
1,CN1CCN(CCCNCc2ccc(Nc3nccc(Nc4ccc(Oc5ccccc5)cc4)n3)cc2)CC1,1.48%
2,CN(C)CCNC(=O)[C@H](Cc1ccccc1)NC(=O)c1ccc(O)c(-c2ccc(Cl)c(Cl)c2)c1,-2.32%
3,O=C(Nc1cccnc1)c1cc(-c2cccnc2)nc2ccc(Br)cc12,-1.18%
4,Cc1cccc(NC(=O)NCc2ccccc2)n1,2.38%
5,COc1ccc(Nc2nccc(-c3c(-c4cccc(NC(=O)c5c(F)cccc5F)c4)nn4ccccc34)n2)cc1Cl,-0.51%
6,FC(F)(F)c1ccc2[nH]c(-c3ccc(-c4cccc(CNCc5ccccc5)c4)s3)nc2c1,1.82%
7,O=C(/C=C/c1ccc(Cl)c(Cl)c1)NCCCCCN1CCC(NC(=O)Nc2cccc(Cl)c2)CC1,3.33%
8,CC1CCCC(NCc2c(O)ccc3ccccc23)C1 (stereo not given),3.69%
9,c1ccc(CCNCc2ccc(-c3ccc(CNCc4ccc5c(c4)OCO5)cc3)nc2)cc1,1.81%
10,N#Cc1ccc2c(c1)CN(CCCCNC(=O)c1ccc(-c3ccccc3)cc1)CC2,3.99%
11,Cc1nc(C)c(-c2ccc(C(=O)c3ccc(Cl)cc3)cc2)c(O)c1Cl,9.25%
12,CN1CCN(CCCN(Cc2ccc(-c3cccc(CNCc4ccc5c(c4)OCO5)c3)cc2)C(=O)NC2CCCCC2)CC1,0.88%
13,O=C(/C=C/c1cccc(C(F)(F)F)c1)NCCCCCN1CCN(C(=O)Nc2ccc(Cl)c(Cl)c2)CC1,1.97%
14,Cc1ccccc1C1CCN(C2CCC(NC(=O)c3ccc4c(c3)-c3nocc3C(C)O4)CC2)CC1 (stereo not given),5.18%
15,CN(C)C(=S)N/N=C1/C(=O)Nc2ccccc21,1.43%
16,CCOc1ccc(-n2nc3c(Cl)nnc(-c4ccccc4)c3c2-c2ccccc2)cc1,0.01%
17,O=C(NC(CCCN1CCC(c2ccccc2)CC1)c1ccc(Cl)c(Cl)c1)c1cc(C(F)(F)F)cc(C(F)(F)F)c1 (stereo not given),1.89%
18,Cc1ccc(C)c(Sc2ccc(NC(=O)CN3CCN(C(=O)c4ccco4)CC3)cc2)c1,0.17%
19,C=C[C@]1(C)C[C@@H](OC(=O)CNC[C@@H](O)CN2C[C@H](c3ccnc4ccc(OC)nc34)OC2=O)[C@@]2(C)[C@@H]3C(=O)CC[C@@]3(CC[C@@H]2C)[C@@H](C)[C@@H]1O,1.03%
20,O=c1c(Br)c(C(F)(F)F)[nH]c2ccc(Oc3ccccc3)cc12,2.63%

row,Compound,inhibition
1,COc1cccc(COCC(O)CN(CCc2ccccn2)C(=O)c2ccccc2F)c1 (stereo not given),2.65%
2,CN1CCN(Cc2cccc(-c3cc4nccc(Nc5ccc(Oc6ccccc6)cc5)c4cc3Cl)c2)CC1,1.01%
3,Cc1cccc2nc(-c3ccc(-c4ccc(CN5CCN(C6CCN(C)CC6)CC5)cc4)s3)[nH]c12,-2.96%
4,COc1cc(Nc2ccnc3ccc(C(C)(C)C)cc23)cc(OC)c1OC,1.66%
5,Cc1ccc(F)c(C(=O)Nc2cccc(-c3nn4ccccc4c3-c3ccnc(Nc4cccc(F)c4)n3)c2)c1F,6.93%
6,CN1CCN(c2ccc(-c3cc(-c4cc(F)c(F)c(F)c4)cnc3N)cc2)CC1,0.2%
7,CC[C@H]1CN2CCc3c([nH]c4ccccc34)[C@@H]2C[C@@H]1CC1c2cc(OC)c(OC)cc2CCN1C (stereo not given in full),9.79%
8,Oc1ccc(CCNCCCCCCNCCc2ccc(Cl)c3ccccc23)cc1O,-2.9%
9,O=C(Nc1cccc([N+](=O)[O-])c1)Nc1ccc(Cl)c(C(F)(F)F)c1,0.73%
10,Oc1ccc(CCNCCCCCCNCCCc2ccc(Cl)cc2)cc1O,4.05%
11,COc1c(C2CCN(CCCCNC(=O)c3ccc(-c4ccc(Cl)cc4)cc3)CC2)ccc2c1C(C)(C)CCC2(C)C,-2.13%
12,Cc1cc(Nc2nc(NCc3cccnc3)nc3ccccc23)n[nH]1,10%
13,CCCc1cn2c3c(cc(C(=O)N[C@@H](Cc4ccccc4)[C@H](O)CNC4CCOCC4)cc13)N(CC)S(=O)(=O)CC2,1.03%
14,Cc1cc2c(cc1C(F)(F)F)N(C(=O)Nc1ccc(OCCN(C)C)c(C(F)(F)F)c1)CC2,0.83%
15,Cc1[nH]c2ccccc2c1C(=O)CSc1nn(-c2ccccc2)c(=S)s1,2.44%
16,O=C(Nc1ccc(Cn2ncc(N3CCCNCC3)c(Cl)c2=O)cc1)Nc1ccc(-c2ccccc2)cc1,-4.66% and 1.38%
17,CN1CCc2ccc(NC(=O)Nc3ccc(-c4ccccc4)cc3)cc2C1,0.87%
18,O=c1cc(NCCCNCc2cccc(I)c2)[nH]c2ccccc12,-0.58%
19,CC(C)Cc1nc(N)nc(N)c1-c1ccc(Cl)cc1,5.17%
20,CCN(CC)CCN(Cc1ccc(-c2ccc(C(F)(F)F)cc2)cc1)C(=O)Cn1c(CCc2cc(F)cc(F)c2F)nc(=O)c2ccccc21,-0.7%
